Test results: paper PMC5540273 (PLoS ONE, 2017)

Tests used:
Settings in all cases: concentration: 1 μM, replicates: in singlicate; n = 1
CSK = system: CSK
CSNK1A1L = system: CSNK1A1L
CSNK1A1 = system: CSNK1A1
CSNK1D = system: CSNK1D
CSNK1E = system: CSNK1E
CSNK1G1 = system: CSNK1G1
CSNK1G2 = system: CSNK1G2
CSNK1G3 = system: CSNK1G3
CSNK2A1 = system: CSNK2A1
CSNK2A2 = system: CSNK2A2
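Note: KINOMEscan kinase panel screen.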

Structure (SMILES)	%Inh (CSK)	%Inh (CSNK1A1L)	%Inh (CSNK1A1)	%Inh (CSNK1D)	%Inh (CSNK1E)	%Inh (CSNK1G1)	%Inh (CSNK1G2)	%Inh (CSNK1G3)	%Inh (CSNK2A1)	%Inh (CSNK2A2)
O=C(Nc1n[nH]c2nc(-c3cccs3)c(Br)cc12)C1CC1 [SB-735297]	12%	6%	0%	0%	0%	0%	0%	17%	26%	51%
CC(=O)c1cccc(NC(=O)NC2CCN(c3ccnc(Nc4ccc(F)cc4)n3)C2)c1 (centres unmarked) [GSK1379710]	5%	0%	0%	27%	18%	12%	0%	25%	16%	15%
CCCCc1nn2ncccc2c1-c1ccnc(NC2CC2)n1 [GW684374]	2%	0%	18%	90.1%	92.4%	0%	0%	25%	0%	5%
COc1ccc(Nc2nccc(-c3ccc(NC(=O)c4cc5cc(F)ccc5[nH]4)cc3)n2)cc1 [GSK1229496]	0%	0%	0%	0%	21%	0%	0%	17%	0%	0%
CS(=O)(=O)CCNCc1nc(-c2ccc3ncnc(Nc4ccc(OCc5ccccc5)c(Cl)c4)c3c2)cs1.Cl [GW582764]	0%	9%	0%	10%	15%	0%	0%	13%	0%	0%
CN1c2ccc(-c3ccc(C(N)=O)cc3)cc2-c2[nH]ncc2S1(=O)=O	0%	0%	3%	1%	1%	0%	0%	0%	0%	1%
Cn1cnc2c(N)ncnc21 [SKF-97623]	0%	22%	1%	0%	8%	0%	70%	0%	0%	0%
Nc1ncnc2occ(-c3ccc4c(c3)CCN4C(=O)Cc3cc(F)ccc3F)c12 [GSK2645446]	0%	1%	1%	0%	30%	4%	0%	38%	0%	11%
COC(=O)c1cccc(NC(=O)NC2CCN(c3ccnc(Nc4ccc(F)cc4)n3)C2)c1 (centres unmarked) [GSK1379725]	0%	3%	0%	21%	7%	0%	0%	9%	0%	0%
Cc1cccc2c(-c3ccncn3)c(-c3ccc(F)cc3)nn12 [GW515532]	0%	0%	50%	81%	100%	14%	0%	99.9%	1%	0%
Cc1c(Cn2c(C)c(C)n3c(=O)cc(N4CCOCC4)nc23)cccc1C(F)(F)F [GSK2328680]	0%	10%	0%	24%	20%	0%	0%	21%	2%	5%
CC(=O)c1c(C)c2cnc(Nc3ccn(C)n3)nc2n(C2CCCC2)c1=O	1%	0%	3%	0%	0%	0%	0%	16%	56%	50%
Cc1ccc(NC(=O)Nc2ccc(Cl)c(C(F)(F)F)c2)cc1-c1ccc(C(=O)Nc2ccncc2)cc1 [GSK1398470]	0%	9%	22%	7%	7%	11%	24%	21%	21%	0%
COc1ccc(Nc2nccc(NCCNC(=O)Nc3cc(C)ccc3C)n2)cc1 [GSK1379899]	0%	1%	0%	4%	22%	0%	0%	15%	1%	0%
Fc1ccc(-c2nn3cccc(F)c3c2-c2ccncc2)cc1 [GW475620]	0%	30%	69%	94%	96.2%	16%	2%	24%	11%	9%
Cc1ccc(NC(=O)Nc2ccccc2F)cc1-c1ccc(C(=O)Nc2ccncc2)cc1 [GSK1398477]	0%	20%	0%	12%	16%	18%	32%	28%	19%	18%
COc1ccc(Nc2nccc(N3CCC(NC(=O)c4cc5ccccc5s4)C3)n2)cc1 (centres unmarked) [GSK1379738]	2%	2%	0%	9%	34%	0%	0%	17%	5%	0%
